The results in this text go back to PubChem BioAssay AID1508647 (National Center for Advancing Translational Sciences (NCATS), 2021).

Molecules are shown by their SMILES. This is one part of the list. Inconclusive results are not listed. Active and inactive are the calls of the source. Calls follow the shape of the dose curve; as a rule, active = well fitted inhibition curve with a large enough effect; inconclusive = small, poorly fitted or top-dose-only effect, or another doubt; inactive = no such curve, though single readings can be large or run the other way.

This assay deals with Peripheral myelin protein 22 (Rattus norvegicus) (UniProt P25094). Description: Cell-based HiBiT reporter assay to measure PMP22 protein expression in S16 Pmp22-HiBiT cells - Confirmatory screen. As to conditions: S16 Schwann cells Pmp22-HiBiT, luminescence, 48 h; series mostly up to 27.9 µM. The text has this: Assay Provider: Jim Inglese Ph.D. National Center for Advancing Translational Science, National Institutes of Health, Rockville, MD CMT is a heterogeneous group of neurological disorders that affect approximately 1 in 2,500 people. In particular, the most common form of CMT, CMT1A is genetically linked to the duplication of the PMP22 gene which leads to Schwann cell overexpression, thus manifesting itself as a typical case of dose-sensitive diseases. […] We can further discriminate the effect of all transcriptionally active molecules on PMP22 translation or stability with an assay that incorporates a short NLuc peptide (HiBiT) at the C-terminus of expressed PMP22 (S16(f8) PMP22-HiBiT) allowing alpha complementation and luminescence detection of membrane-associated PMP22 protein. […] Miniaturization of these assays to 1536-well plate format for quantitative high throughput screening (qHTS) yielded rich data sets immediately from the qHTS assay (S16(c9) Pmp22-F2sN), when compared with data from a cell viability assay (Cell TiterGlo) to identify compounds that decreased the output signals through cellular toxicity to streamline the selection process of actives for subsequent characterization using the HiBiT assay (S16(f8) PMP22-HiBiT). […]
Peripheral myelin protein 22 (Rattus norvegicus), sequence (P25094 whole entry, looked up): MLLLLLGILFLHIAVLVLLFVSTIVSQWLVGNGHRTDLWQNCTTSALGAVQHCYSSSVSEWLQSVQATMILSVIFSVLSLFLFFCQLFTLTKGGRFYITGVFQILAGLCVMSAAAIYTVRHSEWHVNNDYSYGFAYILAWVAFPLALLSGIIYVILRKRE
(With HiBiT, luminescence reflects the tagged protein that the partner subunit can reach.)
As for `Cc1ccc(NC(=O)c2nc(S(=O)(=O)Cc3cccc(C)c3)ncc2Cl)cc1`, the outcome was inactive.
